This note sets out measurements from PMC11006913.

Numbering of substitutions follows the chain as printed.

Holding throughout (assay): PBM; 200 nM protein, PBS
Common to all, as to settings: dsDNA, one strand shown

The target in experiment [1] is T1, PAX4 (Homo sapiens, UniProt O43316 9-242, R200K).
T1 sequence: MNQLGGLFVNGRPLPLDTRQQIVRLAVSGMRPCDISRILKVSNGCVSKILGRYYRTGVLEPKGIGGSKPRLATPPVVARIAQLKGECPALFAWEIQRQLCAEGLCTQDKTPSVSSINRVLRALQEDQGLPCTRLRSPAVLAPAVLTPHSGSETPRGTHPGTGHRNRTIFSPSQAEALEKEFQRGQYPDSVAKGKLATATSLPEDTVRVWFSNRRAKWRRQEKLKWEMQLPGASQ

In experiment [2] the target is T2, PAX4 (Homo sapiens, UniProt O43316 9-242).
T2 sequence: T1 sequence with K192R

The target of experiment [3] is T3, PAX4 (Homo sapiens, UniProt O43316 9-242, R200Q).
T3 sequence: T1 sequence with K192Q

The target in experiment [4] is T4, PAX4 (Homo sapiens, UniProt O43316 9-242, F177V).
T4 sequence: T1 sequence with F169V, K192R

Experiment [5] concerns the target T5, PAX4 (Homo sapiens, UniProt O43316 9-242, F177Y).
T5 sequence: T1 sequence with F169Y, K192R

Experiment [6] has as its target PROP1 (Homo sapiens, UniProt O75360 56-141).
Experiment [7] has as its target PROP1 (Homo sapiens, UniProt O75360 56-141, R99H).
For experiment [8], the target named is PROP1 (Homo sapiens, UniProt O75360 56-141, F88S).
PROP1 (Homo sapiens, UniProt O75360 56-141, F88S), sequence (O75360 56-141 F88S): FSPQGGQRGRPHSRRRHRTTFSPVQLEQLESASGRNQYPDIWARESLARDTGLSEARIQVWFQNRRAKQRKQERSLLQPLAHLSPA
For experiment [9], the target named is T6, PAX4 (Homo sapiens, UniProt O43316 9-242, R227W).
T6 sequence: T1 sequence with K192R, R219W

Another experiment addresses PRRX1 (Homo sapiens, UniProt P54821 80-166, F113S).
Experiment [10] concerns the target NKX3-2 (Homo sapiens, UniProt P78367 192-278, P234S).
Experiment [11] addresses NKX3-2 (Homo sapiens, UniProt P78367 192-278).

PROP1 (Homo sapiens, UniProt O75360 56-141), sequence (O75360 56-141): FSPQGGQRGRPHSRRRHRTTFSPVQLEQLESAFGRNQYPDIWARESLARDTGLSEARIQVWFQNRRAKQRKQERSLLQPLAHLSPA
PROP1 (Homo sapiens, UniProt O75360 56-141, R99H), sequence (O75360 56-141 R99H): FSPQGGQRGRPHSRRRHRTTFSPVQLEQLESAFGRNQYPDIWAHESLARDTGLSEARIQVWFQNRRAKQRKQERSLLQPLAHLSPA
NKX3-2 (Homo sapiens, UniProt P78367 192-278, P234S), sequence (P78367 192-278 P234S): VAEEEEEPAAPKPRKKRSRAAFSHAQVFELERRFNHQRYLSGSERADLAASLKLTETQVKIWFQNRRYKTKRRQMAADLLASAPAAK
NKX3-2 (Homo sapiens, UniProt P78367 192-278), sequence (P78367 192-278): as the sequence (P78367 192-278 P234S) above, with S43P counted along it
PRRX1, sequence (P54821 80-166 F113S): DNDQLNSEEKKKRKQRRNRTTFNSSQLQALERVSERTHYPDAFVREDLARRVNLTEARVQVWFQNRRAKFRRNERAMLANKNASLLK

In the case of AAGGGGGC, the binding signal was 9.31 upbm affinity estimate (log intensity, higher = more binding, comparable within an allelic series) in the experiment with PAX4 [1]; 9.38 upbm affinity estimate (log intensity, higher = more binding, comparable within an allelic series) with PAX4 [2]; 9.38 upbm affinity estimate (log intensity, higher = more binding, comparable within an allelic series) with PAX4 [3]; 9.25 upbm affinity estimate (log intensity, higher = more binding, comparable within an allelic series) in the experiment with PAX4 [4]; 9.22 upbm affinity estimate (log intensity, higher = more binding, comparable within an allelic series) with PAX4 [5]; 6.71 upbm affinity estimate (log intensity, higher = more binding, comparable within an allelic series) in the experiment with PROP1 [6]. Besides, the binding signal with PROP1 [7] was 6.71 upbm affinity estimate (log intensity, higher = more binding, comparable within an allelic series); with PROP1 [8], 6.36 upbm affinity estimate (log intensity, higher = more binding, comparable within an allelic series); in the experiment with PAX4 [9], 9.29 upbm affinity estimate (log intensity, higher = more binding, comparable within an allelic series).

Take GCCGGGAC: the binding signal was 9.33 upbm affinity estimate (log intensity, higher = more binding, comparable within an allelic series) with PAX4 [1]; 9.39 upbm affinity estimate (log intensity, higher = more binding, comparable within an allelic series) in the experiment with PAX4 [2]; 9.37 upbm affinity estimate (log intensity, higher = more binding, comparable within an allelic series) in the experiment with PAX4 [3]; 9.2 upbm affinity estimate (log intensity, higher = more binding, comparable within an allelic series) with PAX4 [4]; 9.2 upbm affinity estimate (log intensity, higher = more binding, comparable within an allelic series) in the experiment with PAX4 [5]; 7.02 upbm affinity estimate (log intensity, higher = more binding, comparable within an allelic series) in the experiment with PROP1 [6]. Besides, the binding signal with PROP1 [7] is 6.96 upbm affinity estimate (log intensity, higher = more binding, comparable within an allelic series); with PROP1 [8], 6.46 upbm affinity estimate (log intensity, higher = more binding, comparable within an allelic series); in the experiment with PAX4 [9], 9.24 upbm affinity estimate (log intensity, higher = more binding, comparable within an allelic series).

As to CCGAAGCC, the binding signal with PAX4 [1] is 9.25 upbm affinity estimate (log intensity, higher = more binding, comparable within an allelic series); in the experiment with PAX4 [2], 9.26 upbm affinity estimate (log intensity, higher = more binding, comparable within an allelic series); with PAX4 [3], 9.27 upbm affinity estimate (log intensity, higher = more binding, comparable within an allelic series); with PAX4 [4], 9.17 upbm affinity estimate (log intensity, higher = more binding, comparable within an allelic series); with PAX4 [5], 9.2 upbm affinity estimate (log intensity, higher = more binding, comparable within an allelic series); with PAX4 [9] it was 9.18 upbm affinity estimate (log intensity, higher = more binding, comparable within an allelic series).

With TAATTCGA, the binding signal is 11.8 upbm affinity estimate (log intensity, higher = more binding, comparable within an allelic series) with PAX4 [1]; 12.4 upbm affinity estimate (log intensity, higher = more binding, comparable within an allelic series) with PAX4 [2]; 11.7 upbm affinity estimate (log intensity, higher = more binding, comparable within an allelic series) with PAX4 [3]; 10.6 upbm affinity estimate (log intensity, higher = more binding, comparable within an allelic series) with PAX4 [4]; 11.2 upbm affinity estimate (log intensity, higher = more binding, comparable within an allelic series) with PAX4 [5]; 11 upbm affinity estimate (log intensity, higher = more binding, comparable within an allelic series) with PAX4 [9].

As for AGCGCTGC, the binding signal was 9.36 upbm affinity estimate (log intensity, higher = more binding, comparable within an allelic series) with PAX4 [1]; 9.27 upbm affinity estimate (log intensity, higher = more binding, comparable within an allelic series) with PAX4 [2]; 9.34 upbm affinity estimate (log intensity, higher = more binding, comparable within an allelic series) in the experiment with PAX4 [3]; 9.36 upbm affinity estimate (log intensity, higher = more binding, comparable within an allelic series) with PAX4 [4]; 9.24 upbm affinity estimate (log intensity, higher = more binding, comparable within an allelic series) with PAX4 [5]; 9.35 upbm affinity estimate (log intensity, higher = more binding, comparable within an allelic series) in the experiment with PAX4 [9].

As to CTGGGCCC, the binding signal with PAX4 [1] was 9.08 upbm affinity estimate (log intensity, higher = more binding, comparable within an allelic series); in the experiment with PAX4 [2] it was 8.93 upbm affinity estimate (log intensity, higher = more binding, comparable within an allelic series); in the experiment with PAX4 [3] it was 9.11 upbm affinity estimate (log intensity, higher = more binding, comparable within an allelic series); with PAX4 [4] it was 8.97 upbm affinity estimate (log intensity, higher = more binding, comparable within an allelic series); in the experiment with PAX4 [5] it was 9.09 upbm affinity estimate (log intensity, higher = more binding, comparable within an allelic series); with PAX4 [9], 9.02 upbm affinity estimate (log intensity, higher = more binding, comparable within an allelic series).

Consider CCAAGTCC, for which the binding signal was 9.27 upbm affinity estimate (log intensity, higher = more binding, comparable within an allelic series) with PAX4 [1]; 9.3 upbm affinity estimate (log intensity, higher = more binding, comparable within an allelic series) with PAX4 [2]; 9.4 upbm affinity estimate (log intensity, higher = more binding, comparable within an allelic series) with PAX4 [3]; 9.27 upbm affinity estimate (log intensity, higher = more binding, comparable within an allelic series) in the experiment with PAX4 [4]; 9.25 upbm affinity estimate (log intensity, higher = more binding, comparable within an allelic series) in the experiment with PAX4 [5]; 9.38 upbm affinity estimate (log intensity, higher = more binding, comparable within an allelic series) with PAX4 [9].

On to AAATTAAG, for which the binding signal with PAX4 [1] is 11.5 upbm affinity estimate (log intensity, higher = more binding, comparable within an allelic series); with PAX4 [2], 12.1 upbm affinity estimate (log intensity, higher = more binding, comparable within an allelic series); with PAX4 [3], 11.8 upbm affinity estimate (log intensity, higher = more binding, comparable within an allelic series); in the experiment with PAX4 [4], 10.4 upbm affinity estimate (log intensity, higher = more binding, comparable within an allelic series); with PAX4 [5], 10.8 upbm affinity estimate (log intensity, higher = more binding, comparable within an allelic series); in the experiment with PAX4 [9], 10.8 upbm affinity estimate (log intensity, higher = more binding, comparable within an allelic series).

Turning to ATTGATTA, the binding signal with PRRX1 is 11.1 upbm affinity estimate (log intensity, higher = more binding, comparable within an allelic series).

With GGAAAATA, the binding signal with PAX4 [1] was 10.5 upbm affinity estimate (log intensity, higher = more binding, comparable within an allelic series); with PAX4 [2] it was 10.7 upbm affinity estimate (log intensity, higher = more binding, comparable within an allelic series); in the experiment with PAX4 [4], 10.1 upbm affinity estimate (log intensity, higher = more binding, comparable within an allelic series); with PAX4 [5], 10.1 upbm affinity estimate (log intensity, higher = more binding, comparable within an allelic series).

For GGGCGCGA, the binding signal is 9.18 upbm affinity estimate (log intensity, higher = more binding, comparable within an allelic series) with PAX4 [1]; 9.18 upbm affinity estimate (log intensity, higher = more binding, comparable within an allelic series) with PAX4 [2]; 9.16 upbm affinity estimate (log intensity, higher = more binding, comparable within an allelic series) with PAX4 [3]; 9.01 upbm affinity estimate (log intensity, higher = more binding, comparable within an allelic series) in the experiment with PAX4 [4]; 9.02 upbm affinity estimate (log intensity, higher = more binding, comparable within an allelic series) with PAX4 [5]; 9.14 upbm affinity estimate (log intensity, higher = more binding, comparable within an allelic series) with PAX4 [9]. The binding signal with NKX3-2 [10] was 10.6 upbm affinity estimate (log intensity, higher = more binding, comparable within an allelic series); with NKX3-2 [11], 10.6 upbm affinity estimate (log intensity, higher = more binding, comparable within an allelic series).

Turning to ACCGGGGC, the binding signal with PAX4 [1] was 9.07 upbm affinity estimate (log intensity, higher = more binding, comparable within an allelic series); with PAX4 [2], 9.11 upbm affinity estimate (log intensity, higher = more binding, comparable within an allelic series); with PAX4 [3], 9.2 upbm affinity estimate (log intensity, higher = more binding, comparable within an allelic series); with PAX4 [4], 9.11 upbm affinity estimate (log intensity, higher = more binding, comparable within an allelic series); with PAX4 [5], 9.09 upbm affinity estimate (log intensity, higher = more binding, comparable within an allelic series); with PAX4 [9], 9.2 upbm affinity estimate (log intensity, higher = more binding, comparable within an allelic series).
